Assay outcomes deposited in PubChem BioAssay by Broad Institute.
Only some compounds are listed: those with a hit (about 2.1% of all), similar ones and a draw of the others.
STK33 inh: STK33 kinase inhibitors, primary screen, biochemical, luminescence, ADP-Glo, MBP substrate; Serine/threonine-protein kinase 33 (Homo sapiens), Q9BYT3; inhibition, % at 12.5 µM; 0.44% of 27,000 active; in the data active = inhibition above about 20%; inconclusive = no clear call, values can overlap the other calls
Target sequence (Q9BYT3 whole entry, looked up): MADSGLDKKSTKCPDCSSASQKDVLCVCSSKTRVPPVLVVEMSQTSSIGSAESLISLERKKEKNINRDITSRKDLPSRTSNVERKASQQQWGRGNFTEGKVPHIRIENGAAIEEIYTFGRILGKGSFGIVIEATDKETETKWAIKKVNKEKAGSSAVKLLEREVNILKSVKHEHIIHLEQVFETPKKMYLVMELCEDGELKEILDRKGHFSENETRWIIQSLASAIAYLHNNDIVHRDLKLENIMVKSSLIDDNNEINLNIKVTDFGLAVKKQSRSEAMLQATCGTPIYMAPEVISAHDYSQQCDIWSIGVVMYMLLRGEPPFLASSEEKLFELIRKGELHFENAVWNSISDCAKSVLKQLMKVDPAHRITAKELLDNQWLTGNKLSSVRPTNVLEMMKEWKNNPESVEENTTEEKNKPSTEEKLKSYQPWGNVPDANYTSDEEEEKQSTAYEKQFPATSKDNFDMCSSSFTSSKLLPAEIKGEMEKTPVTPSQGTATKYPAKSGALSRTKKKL
ID4 binder: binders of human ID4 protein, primary screen, biochemical, small molecule microarray, single point | DNA-binding protein inhibitor ID-4 (Homo sapiens), P47928 | Flag-ID4 binding, fluorescence F/B | calls only | 1.2% of 31,000 active; call rule not given here;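 also: a binder raises fluorescence above local background on the spot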
p53 PUMA act: mutant p53 pathway re-activators, primary screen, cell-based, SW480, luciferase, single point, HTS | AID 624151, 2012 | activation, % at 9.98 µM | SW480 PUMA-promoter luciferase, p53 mutant reactivation | 1.5% of 28,000 active; in the data active = activation above about 52%; inconclusive = no clear call, values can overlap the other calls
* hit, by the source's call.

How did COc1cc(-c2oc3cc(O)c(OC)c(O)c3c(=O)c2OC)ccc1O do in these assays?
STK33 inh: 15.9; p53 PUMA act: -42.2

Results for Cc1ccc([N+](=O)[O-])cc1NC(=O)CSc1nnc(-c2ccncc2)n1-c1ccccc1 ?
STK33 inh: 3.5; ID4 binder: inactive; p53 PUMA act: -8.5

How did O=C(Nc1cccc(S(=O)(=O)N2CCOCC2)c1)Nc1cccc(Cl)c1Cl do in these assays?
STK33 inh: 1.8; ID4 binder: inactive; p53 PUMA act: 1.3

Results for CC(C)C#Cc1cnc2c(c1)C(=O)N([C@@H](C)CO)C[C@H](C)[C@@H](CN(C)C(=O)c1cccnc1)O2 ?
ID4 binder: inactive; p53 PUMA act: 11.8

What do the screens show for `COc1cc(C(=O)Nc2ccc(S(=O)(=O)Nc3ccccn3)cc2)cc(OC)c1OC`?
STK33 inh: 2.1; ID4 binder: inactive; p53 PUMA act: 5.8

What do the screens show for `O=c1c(-c2ccc(O)cc2)coc2cc(OC3OC(CO)C(O)C(O)C3O)cc(O)c12` (stereo not given)?
STK33 inh: 1.7; ID4 binder: inactive; p53 PUMA act: 89.7*

How did O=C(CCN1C(=O)c2ccccc2S1(=O)=O)Nc1cccc(Cl)c1Cl do in these assays?
STK33 inh: -0.1; ID4 binder: inactive; p53 PUMA act: -3.5

How did CC(=O)c1cccc(NC(=O)CNS(=O)(=O)c2ccc(Br)cc2)c1 do in these assays?
STK33 inh: -4.3; ID4 binder: inactive; p53 PUMA act: 18.8

What do the screens show for `Cc1ccc(C)c(OCC(=O)Nc2cc(C(=O)O)cc(C(=O)O)c2)c1`?
STK33 inh: -3.4; ID4 binder: inactive; p53 PUMA act: -18.3

Results for CCOc1ccc(NC(=O)C(C)O)c([N+](=O)[O-])c1 (stereo not given) ?
STK33 inh: -0.2; ID4 binder: inactive; p53 PUMA act: inconclusive

What do the screens show for `CC(=O)c1ccc(NC(=O)Cn2cnc3c(sc4nc5c(cc43)COC(C)(C)C5)c2=O)cc1`?
STK33 inh: 0.6; ID4 binder: inactive; p53 PUMA act: 73.5*

What do the screens show for `COC(=O)c1ccccc1NC(=O)COc1ccccc1F`?
STK33 inh: 0.8; ID4 binder: inactive; p53 PUMA act: 43.1

Results for CCOc1cc(S(=O)(=O)NCCN2CCOCC2)ccc1F ?
STK33 inh: -6.7; ID4 binder: inactive; p53 PUMA act: -16.1

Results for O=C(CSc1nc(Nc2ccccc2)nc(N2CCOCC2)n1)Nc1ccccc1Cl ?
STK33 inh: 4.1; ID4 binder: inactive; p53 PUMA act: 4.8

Results for CN1C(=O)c2cccc3cccc(c23)[S+]1c1ccccc1C(=O)O (stereo not given) ?
STK33 inh: 2.0

What do the screens show for `CCn1c(SCC(=O)Nc2cccc(C(F)(F)F)c2)nnc1-c1c[nH]c2ccccc12`?
STK33 inh: 0.5; ID4 binder: inactive; p53 PUMA act: -10.3

Results for Cc1ccc(NC(=O)COc2ccc3ccccc3c2Br)c([N+](=O)[O-])c1 ?
STK33 inh: -3.2; ID4 binder: inactive; p53 PUMA act: 64.1*

Results for COc1ccc(OC)c(NC(=O)c2ccc(Cl)c(S(=O)(=O)Nc3ccc(C)cc3)c2)c1 ?
STK33 inh: -0.9; ID4 binder: inactive; p53 PUMA act: -2.5

What do the screens show for `CC(C)Oc1ccc2c(=O)c3cc(C(=O)O)ccc3oc2c1`?
ID4 binder: inactive; p53 PUMA act: 70.7*

What do the screens show for `COc1ccc(-c2ccc3c(c2)O[C@@H](CN(C)C(=O)Nc2ccccc2F)[C@@H](C)CN([C@H](C)CO)S3(=O)=O)cc1`?
p53 PUMA act: -17.5

What do the screens show for `COc1cc(OC)c(C(=O)c2ccc(O)cc2)c(OC)c1`?
STK33 inh: -2.4; ID4 binder: inactive; p53 PUMA act: 10.4

What do the screens show for `Cc1ccc([N+](=O)[O-])cc1N(CC(=O)Nc1ccc(I)cc1)S(C)(=O)=O`?
STK33 inh: -0.1; ID4 binder: inactive; p53 PUMA act: -87.0

What do the screens show for `O=C(CSc1nnc(-c2ccco2)n1-c1cccc2ccccc12)Nc1ccc(C(=O)O)cc1`?
STK33 inh: -1.0; ID4 binder: active; p53 PUMA act: 3.3

What do the screens show for `CC1(C)C=Cc2cc3ccc(=O)oc3cc2O1`?
p53 PUMA act: 58.4*

Results for CC(C)(O)C(O)Cc1cc2ccc(=O)oc2cc1O (stereo not given) ?
p53 PUMA act: 15.8

What do the screens show for `COc1ccc(-c2csc3ncn(CC(N)=O)c(=O)c23)cc1OC`?
STK33 inh: -1.3; ID4 binder: inactive; p53 PUMA act: 11.9

Results for O=S(=O)(N[C@@H]1CCN(Cc2ccc(OCCO)cc2)C1)c1cc(Cl)ccc1Cl ?
STK33 inh: -3.8

What do the screens show for `C[C@@H]1CN([C@H](C)CO)S(=O)(=O)c2ccc(C3=CCCC3)cc2O[C@H]1CN(C)C(=O)c1cccnc1`?
p53 PUMA act: 5.8

What do the screens show for `O=C(CNS(=O)(=O)c1ccccc1)Nc1cc(Cl)cc(Cl)c1`?
STK33 inh: -2.5; ID4 binder: inactive; p53 PUMA act: 0.1

How did COC(=O)c1ccccc1NC(=O)COc1ccc(C(C)C)cc1Br do in these assays?
STK33 inh: -1.1; ID4 binder: inactive; p53 PUMA act: 54.0*

What do the screens show for `O=C(COc1cccc2ccccc12)Nc1cccnc1`?
STK33 inh: -2.2; ID4 binder: inactive; p53 PUMA act: 3.2

Results for COc1cccc(OCC(=O)Nc2ccc(-c3nc4ccccc4[nH]3)cc2)c1 ?
STK33 inh: -1.5; ID4 binder: active; p53 PUMA act: 4.9

Results for O=C(COc1cccc2ccccc12)Nc1cccc(C(=O)O)c1 ?
STK33 inh: 0.5; ID4 binder: inactive; p53 PUMA act: -8.2

What do the screens show for `Cn1ccc2cc(NC(=O)Nc3cccnc3)ccc21`?
ID4 binder: active; p53 PUMA act: 79.8*

How did Cc1ccc([N+](=O)[O-])c(OCCCSc2ncccn2)c1 do in these assays?
STK33 inh: 0.4; ID4 binder: inactive; p53 PUMA act: 66.9*

What do the screens show for `O=C(COc1ccc(Cl)cc1CO)Nc1ccccc1F`?
STK33 inh: -5.9; ID4 binder: inactive; p53 PUMA act: 127.5*

How did COc1ccc(NC(=O)c2ccco2)c(NC(=O)CSc2ccc(Cl)cc2)c1 do in these assays?
STK33 inh: 2.2; ID4 binder: inactive; p53 PUMA act: -7.4

Results for COc1ccc2[nH]c3c(OC)ncnc3c2c1 ?
ID4 binder: inactive; p53 PUMA act: 80.6*

What do the screens show for `O=S(=O)(NCc1ccco1)c1ccc(Oc2ccccc2)cc1`?
STK33 inh: 2.2; ID4 binder: inactive; p53 PUMA act: 8.2

Results for C[C@@H]1CCCCO[C@@H](CN(C)Cc2ccncc2)[C@H](C)CN([C@H](C)CO)C(=O)c2cc(NC(=O)Nc3ccccc3)ccc2O1 ?
ID4 binder: active; p53 PUMA act: -9.6

What do the screens show for `CC(C)(C)NS(=O)(=O)c1ccc(NC(=O)COc2ccc3ccccc3c2Br)cc1`?
STK33 inh: 2.2; ID4 binder: inactive; p53 PUMA act: 6.4

What do the screens show for `NS(=O)(=O)C#Cc1ccccc1`?
ID4 binder: inactive; p53 PUMA act: -31.3

How did Cc1ccc(-c2nn(C)c(=O)c3ccccc23)cc1CNC(=O)CN1CCOCC1 do in these assays?
STK33 inh: -8.8; ID4 binder: inactive; p53 PUMA act: 0.8
